# High-throughput results: PubChem BioAssay, National Center for Advancing Translational Sciences (NCATS)
# In the library only some 3.3% were active in any assay of this set; here they are far more common.
# AmpC detergent: qHTS Inhibitors of AmpC Beta-Lactamase (assay with detergent); AmpC hydrolysis of nitrocefin, absorbance 480 nm, 0.01% Triton; Potency, µM (series often up to 114 µM), actives largely listed as inhibitors; actives 0.041% (n = 370,000); also: nearly all actives have a fitted effect of over 25% in size
# Target sequence (P00811 whole entry, looked up): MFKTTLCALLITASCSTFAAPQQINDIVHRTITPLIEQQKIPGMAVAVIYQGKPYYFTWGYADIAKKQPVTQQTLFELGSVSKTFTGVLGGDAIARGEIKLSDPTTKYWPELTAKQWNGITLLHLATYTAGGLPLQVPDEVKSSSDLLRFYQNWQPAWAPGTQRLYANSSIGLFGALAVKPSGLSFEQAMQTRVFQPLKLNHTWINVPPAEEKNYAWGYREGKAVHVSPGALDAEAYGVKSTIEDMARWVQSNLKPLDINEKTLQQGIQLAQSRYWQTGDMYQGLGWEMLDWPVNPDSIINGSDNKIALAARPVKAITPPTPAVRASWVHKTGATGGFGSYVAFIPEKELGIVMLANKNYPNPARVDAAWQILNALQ
#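 AmpC (5.3 nM in the dispensed reagent) in 20 mM phosphate pH 7.0 with 0.01% (detergent screen) or 0.0001% Triton X-100 was preincubated with compounds for 15 min at room temperature. Nitrocefin was then added from an 800 uM solution, and hydrolysis was followed at 480 nm.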
# AmpC no deterg: qHTS Inhibitors of AmpC Beta-Lactamase (assay without detergent); actives 0.52% (n = 330,000); AID 485341, 2010; Potency, µM (top dose mostly 57.1 µM), actives largely listed as inhibitors; AmpC nitrocefin hydrolysis, absorbance 480 nm, 0.0001% Triton; also: nearly all actives have a fitted effect of over 20% in size
#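 20 mM phosphate pH 7.0 + 0.01% (detergent screen) or 0.0001% Triton X-100; 5.3 nM AmpC reagent; cpd preinc 15 min RT; nitrocefin (800 uM stock) to start; A480 q20 s × 4 min; Activity was normalised to no-enzyme and no-compound control wells.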
# Sm TGR inh: qHTS Assay for the Inhibitors of Schistosoma Mansoni Peroxiredoxins. Schistosoma mansoni thioredoxin glutathione reductase (TGR), Q962Y6. purified TGR, DTNB reduction, TNB absorbance 405 nm. Potency, µM (series often up to 114 µM), most hits filed as inhibitors. actives 3% (n = 360,000). AID 485364, 2010; also: nearly all actives have a fitted effect of over 60% in size
#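 TGR 20 nM + NADPH 100 uM (dispensed conc.), cpd preinc 15 min RT; start with NADPH (500 uM addition) then DTNB (15 mM addition). Kinetic TNB absorbance, 405 nm filter. Four-parameter Hill fit across titration.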
# Numbers stand for hits; . = inactive; ? = inconclusive; / = not tested or not shown; [ ] = another dose, or the depositor's remark. Calls follow the shape of the dose curve; as a rule, active = well fitted curve in the direction sought with a large enough effect; inconclusive = small, poorly fitted or top-dose-only effect, or another doubt; inactive = no such curve, though single readings can be large; an effect the other way counts as inactive or inconclusive.
SMILES,AmpC detergent,AmpC no deterg,Sm TGR inh
Cc1ccc(C)c(NC(=O)Cn2c(=O)ccc3cc(S(=O)(=O)N4CCCC4)ccc32)c1,.,/,.
COc1ccc(CNCCSc2nnnn2-c2ccccc2)cc1,.,/,.
CC(C)(C)NC(=O)c1nn2c(C(F)(F)F)cc(-c3ccccc3)nc2c1Br,.,.,.
Cc1ccc2c(=O)cc(C(=O)Nc3sc4c(c3C(=O)NCC3CCCO3)CCCC4)oc2c1C (configuration not stated),.,/,.
CCN(CCCNC(=O)CSc1cc(=O)n(CC)c2ccccc12)c1cccc(C)c1,.,/,.
CSc1ncc(Cl)c(C(=O)NCc2ccc(C)cc2)n1,.,/,.
COc1ccc(S(=O)(=O)NCc2ccco2)cc1-c1nnc2c3ccccc3c(C)nn12,.,.,56µM
O=C(CNC(=S)NC(=O)c1cccs1)c1ccccc1,.,.,.
CC(C)(C)n1ncc2c(=O)n(CC(=O)NCc3ccco3)cnc21,?,.,45µM
CCN1c2ccccc2-n2cccc2C12CCN(C(=O)Nc1ccccc1Br)CC2,.,/,.
CCOC(=O)N1CCC(NS(=O)(=O)c2ccc(C)cc2)CC1,.,.,.
Cc1ccc(-n2ncc(C(=O)NCCCN3CCCCC3)c2C2CCN(C(=O)OC(C)(C)C)CC2)cc1,.,/,.
COc1ccc(/C=N\NC(=O)c2ccc(F)cc2)cc1COc1ccccc1C(N)=O,.,.,28µM
O=C(O)c1cccc(-n2cccc2/C=C2/NC(=O)N(c3cccc(Cl)c3)C2=O)c1,.,.,.
CCCN(CCC)CCNC(=O)CS(=O)Cc1nc(-c2ccc(OC)c(OC)c2)oc1C (configuration not stated),.,/,.
Cc1nc2ccccc2n1CCc1nc2c3ccccc3nc(SCc3ccc(C#N)cc3)n2n1,.,/,.
Cc1cccc(N(C)C(=O)CCS(=O)(=O)c2cccc3nonc23)c1,.,.,?
COc1ccc(NC2=C(c3ccccc3)C(=O)c3ccccc32)cc1Cl,.,/,.
Cc1ccc(C(=O)n2nc(-c3ccco3)nc2NCc2cccs2)cc1,.,/,.
COc1cc(OC)c(OC)cc1CN1CCN(Cc2ccc(SC)cc2)CC1,.,.,.
COc1ccc(-c2cc(C(=O)Nc3cccc(S(=O)(=O)NCc4ccco4)c3)c3ccccc3n2)cc1OC,.,2µM,?
CC1S/C(=N/N=C/c2ccco2)N(Cc2ccccc2)C1=O (configuration not stated),.,.,35µM
COc1ccc(CN2CCc3c(c(=O)n4ncc(C(=O)N5CCN(c6ccccc6F)CC5)c4n3C)C2)cc1,.,/,.
Cc1cc(=O)oc2c3c(ccc12)OCN(Cc1ccc(Cl)cc1)C3,.,/,.
COC(=O)c1ccc(NC(=O)CCn2cnnn2)cc1,.,/,.
SMILES,AmpC detergent,AmpC no deterg,Sm TGR inh
O=C(O)c1ccccc1SC1CC(=O)N(c2cccc3ccccc23)C1=O (configuration not stated),.,.,1.8µM
COc1c(C)cccc1C(=O)Nc1cccc2ccc(C)nc12,.,/,.
Cc1noc(NS(=O)(=O)c2ccc(NC(=O)CC(C)C)cc2)c1C,.,.,.
C=C1C(=O)O[C@H]2C[C@]3(C)C([C@@H](OC(=O)/C(C)=C/C)[C@H]12)[C@](C)(O)CC[C@H]3O (some centres not stated),.,.,14µM
COc1cc(NC(=O)c2c(-c3ccc(C)cc3)nnc3ccccc23)cc(OC)c1OC,.,/,.
CN(C1CCCC1)C1CCN(C(=O)CNC(=O)/C=C/c2ccccc2)CC1,.,.,.
Cc1ccc2occ(C(c3nnnn3C3CCCC3)N3CCN(C(=O)c4ccco4)CC3)c(=O)c2c1 (configuration not stated),.,.,18µM
O=C(Cc1ccc(Cl)cc1)NCCc1csc2nc(-c3ccccc3F)nn12,.,/,.
Cc1nn2c3c(cnc2c1-c1ccc(Cl)cc1)C(=O)CC(c1ccc(C(C)C)cc1)C3 (configuration not stated),.,/,.
Cc1ccc2nc(N=C(N)N)nc(C)c2c1,.,10µM,.
NS(=O)(=O)c1ccc(N2N=C(c3ccccc3)CC2c2ccccc2)cc1 (configuration not stated),.,?,.
CSc1oc(-c2cccs2)nc1S(=O)(=O)c1ccccc1,.,.,.
CCc1ccc(S(=O)(=O)c2nnn3c2nc(Nc2ccc(F)cc2)c2cc(Cl)ccc23)cc1,.,/,.
CC1CCc2c(c3ccccc3n2C(=O)CCl)C1 (configuration not stated),?,.,8.9µM
Cn1cccc1-c1cc2n(n1)CCC(=O)N2CCCC(=O)NCc1cccc(Cl)c1,.,/,.
CC(C)COc1ccc(C(=O)NC(=S)Nc2ccc(CN3CCOCC3)cc2)cc1,?,.,.
COc1ccc(C(=O)N2CCn3c(C)ccc3C2C)cc1 (configuration not stated),.,.[2.29 µM],28µM
O=C(Cn1cc2c(n1)CCCCC2)N1CCc2ccccc2C1,?,0.56µM,.
O=C(c1cnc(N2CCCCC2)c2ccccc12)N1CCN(c2cccc(Cl)c2)CC1,.,/,.
Cc1ccc(NC(=O)c2cc(C(=O)c3cc(Cl)ccc3O)cn(-c3ccc(C)cc3)c2=O)cc1,.,3.2µM,.
CCN(C(=O)CCS(=O)(=O)c1cccc2nonc12)c1ccc(C)c(C)c1,.,.,40µM
O=C(Nc1ccc2oc(-c3ccncc3)nc2c1)c1ccco1,.,.,35µM
CCOC(=O)c1cc(-c2ccccc2)n(CCC(=O)Nc2ccc(OC)c(Cl)c2)c1C,.,/,.
COc1cc([N+](=O)[O-])ccc1NC(=O)Nc1ccc(C(=O)N2CCCC2)cc1,.,.,?
COc1cc(CN(C(=O)c2ccc(C)cc2)c2ccccn2)cc(OC)c1OC,.,/,.
SMILES,AmpC detergent,AmpC no deterg,Sm TGR inh
O=C(Nc1cccc(S(=O)(=O)NCc2ccco2)c1)c1cc(-c2ccc(F)cc2)nc2ccccc12,.,.,.
Cc1ccc(C(C)C)c(OCc2ccc(C(=O)N/N=C/c3ccc(O)c(O)c3)cc2)c1,.,.,.
Cc1ccccc1CN1C(=O)c2ccccc2S(=O)c2ccc(C(=O)NCc3ccco3)cc21 (configuration not stated),.,/,.
CC(C)(C)c1ccc(-n2nc(C#N)c(Cl)cc2=O)cc1,.,.,8.9µM
Cc1ccc(C(=O)Nc2ccc(S(=O)(=O)NCc3ccco3)cc2)cc1,.,.,50µM
CCOC(=O)c1c(-c2ccc(C)o2)csc1NC(=O)COC(=O)c1ccc(NC(N)=O)cc1,.,.,10µM
COc1ccc(CN2CCc3ccc(NC(=O)CCc4ccccc4OC)cc3C2)c(O)c1,.,.,.
Cc1ccc(C)c(NC(=O)C(=O)NCCc2csc(-c3ccc(C(F)(F)F)cc3)n2)c1,.,/,.
Nc1nccnc1C(=O)OCC(=O)C12CC3CC(CC(C3)C1)C2,?,.,.
Cc1ccc2c(c1)=NC(=O)/C(=C/c1c(O)[nH]c(=O)[nH]c1=O)C=2,.,.,?
COc1cc(OC)c(-c2cc(C(=O)NCc3ccc(F)cc3)c3c(-c4ccccc4)[nH]nc3n2)cc1OC,.,/,.
CCc1cc2c(=O)c(-c3cscn3)coc2c(CN(C)C)c1O,?,.,.
O=C1OC/C(=C(/O)c2ccc(Cl)cc2)C1=O,.,.,16µM
Cc1ccc2c(c1)C(c1ccccc1)N(C(=O)c1ccccc1F)CC(=O)N2 (configuration not stated),?,/,.
CN(C)c1ccc(/C=C2\C(=O)NC(=O)N(Cc3ccc(F)cc3)C2=O)cc1,.,.,0.79µM
CCc1ccc(S(=O)(=O)c2cn(C)c3ccc(C)cc3c2=O)cc1,.,/,.
